Screening results as filed in PubChem BioAssay.
A selection: hits, their analogues and other compounds. The true share with any hit is near 3.3%.
Giardia FBPA inh = qHTS Assay for Inhibitors of Fructose-1,6-bisphosphate Aldolase from Giardia Lamblia. purified Giardia FBPA. 0.71% of 290,000 active. Potency, µM (highest dose often 59.6 µM), without a hit: at the highest dose activity, negative = inhibition, usual class: inhibitors; note: nearly all actives have a fitted effect of over 55% in size
Target sequence (A8B2U2 whole entry, looked up): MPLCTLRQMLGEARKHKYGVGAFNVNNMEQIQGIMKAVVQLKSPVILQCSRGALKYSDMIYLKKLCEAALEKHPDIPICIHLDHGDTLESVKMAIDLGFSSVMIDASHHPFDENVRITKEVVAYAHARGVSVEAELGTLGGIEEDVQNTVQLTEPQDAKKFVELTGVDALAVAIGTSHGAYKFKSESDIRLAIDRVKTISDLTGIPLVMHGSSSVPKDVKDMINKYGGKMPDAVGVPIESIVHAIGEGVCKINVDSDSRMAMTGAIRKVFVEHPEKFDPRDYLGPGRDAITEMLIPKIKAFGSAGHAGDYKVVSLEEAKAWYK
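Giardia FBPA (40 nM reagent) was preincubated 10 min at RT with compound (up to 57.5 uM final), then substrate plus GAPDH/TPI/NAD/arsenate coupling system with diaphorase/resazurin was added; resorufin fluorescence (525/598 nm) was read after 20 min.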
TbPYK inhibitor = qHTS of Trypanosoma Brucei Inhibitors; pyruvate kinase (Trypanosoma brucei), Q57TT1; TbPYK enzyme, Kinase-Glo Plus ATP luminescence, 45 min; Potency, µM (highest dose often 76.8 µM), without a hit: top-dose activity, negative = inhibition, actives largely listed as inhibitors; 0.12% of 410,000 active; AID 624173, 2012; note: nearly all actives have a fitted effect of over 50% in size
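Activity of T. brucei pyruvate kinase was followed by Kinase-Glo Plus luminescence after the enzyme reacted 45 min at room temperature with 130 uM ADP (final) and substrate. Test compounds were added before ADP at multiple concentrations.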
RE007 growth inh = qHTS Assay for Inhibitors of the HIV-1 protein Vpr; 0.21% of 360,000 active; Potency, µM (series often up to 92.2 µM), inactives show at the top dose activity change, negative = less growth, usual class: inhibitors; S. pombe RE007 Vpr strain, BacTiter-Glo ATP luminescence, 24 h; AID 651644, 2012; active = well fitted falling curve with a large enough effect; inconclusive = small, poorly fitted or top-dose-only effect; inactive = no such curve, though single readings can be large or run the other way; note: nearly all actives have a fitted effect of over 50% in size
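Fission yeast RE007 carrying one integrated HIV-1 vpr copy, seeded at OD 0.01 in PMG+AL medium with 23 nL pinned compound. Grown 24 h at 30 degrees; viability read by BacTiter-Glo luminescence after 5 min.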
Sm TGR inh = qHTS Assay for the Inhibitors of Schistosoma Mansoni Peroxiredoxins; Schistosoma mansoni thioredoxin glutathione reductase (TGR), Q962Y6; purified TGR, DTNB reduction, TNB absorbance 405 nm; Potency, µM (highest dose often 114 µM), for inactives: at the top dose activity change, negative = inhibition, most hits filed as inhibitors; 3% of 360,000 active; note: nearly all actives have a fitted effect of over 60% in size
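Kinetic colorimetric format: TGR-catalysed, NADPH-driven DTNB reduction monitored via TNB absorbance. Enzyme dispensed at 20 nM; compound exposure 15 min at room temperature before reaction start.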
LmPK inhibitor = qHTS Assay for Inhibitors of Leishmania Mexicana Pyruvate Kinase (LmPK) | 0.37% of 290,000 active | Potency, µM (doses to about 57.5 µM), for inactives: top-dose activity change, negative = inhibition, actives largely listed as inhibitors | purified LmPK, Kinase-Glo ATP luminescence, 1 h
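0.1 nM LmPK, 0.5 mM PEP, 0.1 mM ADP; 50 mM imidazole pH 7.2, 7 mM MgCl2, 50 mM KCl; 1 h RT. Kinase-Glo luminescence readout, normalized to no-enzyme (full inhibition) and uninhibited wells.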
* marks the source's active call; other numbers are inactive results; ? = inconclusive; . = no result shown; [ ] = dose if it differs, or a comment. Unless noted, calls come from the whole dose curve; as a rule, active = well fitted curve in the direction sought with a large enough effect; inconclusive = small, poorly fitted or top-dose-only effect, or another doubt; inactive = no such curve, though single readings can be large; an effect the other way counts as inactive or inconclusive. % is set by controls: 0 for no effect and ±100 for the full control effect; potency is the fitted concentration of half-maximal effect.

SMILES | Giardia FBPA inh | TbPYK inhibitor | RE007 growth inh | Sm TGR inh | LmPK inhibitor
CCOc1ccc(Cl)cc1C(c1c(C)[nH][nH]c1=O)c1c(C)[nH][nH]c1=O | -10% | 0% | 18% | ? | 4%
O=C(O)CC1c2ccccc2S(=O)(=O)N1Cc1ccccc1 (stereo unspecified) | 7% | -8% | -2% | 40% | 7%
O=C1NC(c2ccccc2)=N/C1=C/c1ccco1 | ? | -5% | -12% | 50µM* | ?
Cc1cc(-c2ccccc2)nc(-c2ccccc2)c1C | -26% | 8% | 3% | 6% | 7.1µM*
Clc1ccc(C(Cl)(Cl)Cl)c(Cl)c1 | . | 2% | 5% | 2.8µM* | .
CC(=O)c1ccc(OC(=O)C2CC(=O)N(c3cccc(C)c3)C2)cc1 (stereo unspecified) | -17% | -4% | -16% | ? | -1%
Nc1c(C(=O)NCCc2ccccc2)c2nc3ccccc3nc2n1CCN1CCOCC1 | -5% | -12% | -3% | -14% | 2%
O=C(NC1CCN(C(=O)Nc2cccc(Cl)c2)CC1)c1ccco1 | -5% | -22% | 5% | -9% | -3%
CC(=O)Nc1ccc(SCC(c2ccccc2)N2CCN(CC(C)C)CCC2=O)cc1 (stereo unspecified) | 1% | . | . | . | .
O=C(NCCn1cccc1)c1cccc2ccccc12 | 6% | -21% | -9% | 28µM* | 0%
CC(=O)Nc1ccc(C2(O)COc3ccccc3O2)cc1 (stereo unspecified) | 3% | -1% | 20% | -9% | 6%
Cc1nonc1C(=O)N/N=C/c1ccncc1 | -1% | 4% | -6% | . | 16µM*
CCc1c(C)c(C#N)c2nc3ccccc3n2c1Nc1c(C)n(C)n(-c2ccccc2)c1=O | 2% | -7% | -7% | -27% | -2%
O=C(Nc1ccccc1)Nc1ccc(C(=O)N2CCOCC2)cc1 | 0% | ? | -25% | 14% | 13µM*
CC(=O)NC(Cc1ccc(N(CCCl)CCCl)cc1)C(=O)O (stereo unspecified) | 0% | -10% | -2% | ? | 1%
COc1ccccc1NC(=S)NC(=O)CCc1ccccc1 | . | -1% | -6% | 4.5µM* | -3%
Cc1nc2nc(C(F)(F)F)[nH]c2nc1C | . | -7% | 8% | . | .
CCOC(=O)C1CCCN(C2CC(=O)N(c3ccc(C(C)C)cc3)C2=O)C1 (stereo unspecified) | -6% | 3% | 35µM* | ? | 6%
CCCCn1cnc2c(SCc3ccccn3)nc(N)nc21 | . | 0% | 3% | . | .
COc1ccc(S(=O)(=O)N(C)C[C@H]2OCCCC[C@H](C)Oc3ccc(N(C)C)cc3C(=O)N([C@H](C)CO)C[C@@H]2C)cc1 | . | ? | 25% | . | .
COc1cccc(C(c2nnnn2Cc2ccco2)N2CCN(c3cccc(C)c3C)CC2)c1OC (stereo unspecified) | 0% | ? | 16% | -6% | 6%
COc1ccc(Cl)cc1NC(=S)NCCc1ccc(S(N)(=O)=O)cc1 | -1% | -17% | 11% | 2.8µM* | 4%
Cc1nonc1C(=O)N/N=C/c1ccc([N+](=O)[O-])o1 | ? | -1% | -24% | 45µM* | -10%
O=C(CNc1cccc2ccccc12)N/N=C/C=C/c1ccco1 | -4% | -5% | 3% | 8% | -5%
COc1ccc(Cl)cc1C(=O)NNC(=O)C1COc2ccccc2O1 (stereo unspecified) | -7% | -15% | 15% | ? | -3%
SMILES | Giardia FBPA inh | TbPYK inhibitor | RE007 growth inh | Sm TGR inh | LmPK inhibitor
Cc1cc(C)c(S(=O)(=O)ON2C(=O)c3ccccc3C2=O)cc1C | -13% | ? | -1% | 0.89µM* | -22%
COc1ccc(-c2noc(CN(C)Cc3ccccc3)n2)cc1 | 7% | -3% | -6% | 9% | 0%
COCCNC(=O)C1(C)CCCN(Cc2ccc(OCc3ccccc3)cc2)C1 (stereo unspecified) | . | 0% | -19% | . | .
CC(C)NC(=O)c1cc(-c2ccco2)nn1-c1ccc(Cl)cc1 | . | ? | -8% | 2.8µM* | -9%
CCC(=O)N(CCC(c1ccc(C)cc1)c1ccco1)Cc1ccco1 (stereo unspecified) | 3% | -15% | -1% | 14µM* | 10%
COc1ccc2c(c1)c1ccccc1n2C | -9% | 2% | -21% | -3% | 3%
Cc1cc(Nc2cccc(F)c2)nc(N2CCOCC2)n1 | -20% | 0% | -5% | 5% | 2%
O=C(O)c1cccc(Cn2c(Cl)c(/C=N/NC(=O)c3ccccc3)sc2=O)c1 | 7% | -13% | -11% | 56µM* | 0%
CCCCCCc1c(C)[nH]c2nc3ccccc3n2c1=O | -3% | -8% | -5% | 5% | 0%
CS(=O)(=O)N(CC(=O)NCc1ccccc1)Cc1ccc(Cl)cc1 | 1% | -5% | -10% | 2% | -3%
Cc1cc(C)n(-c2ccc(C(=O)OCC(=O)Nc3ccc(S(=O)(=O)N4CCOCC4)cc3)cc2)n1 | -1% | -5% | 13% | -5% | 6%
S=C1NC2=C(CCC/C2=C\c2ccccc2)C(c2ccccc2)N1 (stereo unspecified) | 1% | ? | -14% | -35% | -4%
Cc1[nH]c2ccccc2c(=O)c1C(=O)/C=C/c1ccccc1 | -5% | 0% | -10% | 32µM* | -1%
O=S(=O)(c1ccccc1F)N(Cc1ccco1)Cc1nnc(-c2ccccc2Br)o1 | -5% | 1% | 15% | 16µM* | 3%
COc1cccc(NC(=O)C2C3C=CC(O3)C2C(=O)NCc2cccnc2)c1 (stereo unspecified) | 10% | 0% | -11% | 50µM* | 5%
COc1cc2cncc(Cc3ccccc3)c2cc1O | . | -1% | -9% | . | .
O=C(OCc1nnc(-c2ccccc2Br)o1)c1ccco1 | . | -8% | 2% | . | .
C/C=C(\C)C(=O)NCCN1C2=NC[C@H](Cc3ccc(O)cc3)N2C[C@H]1Cc1ccc(O)cc1 | 17% | 2% | -9% | 50µM* | -3%
COc1ccc(C(C)=O)cc1COC(=O)c1cc(=O)c2ccccc2o1 | 2% | -1% | ? | 1.8µM* | -4%
COc1ccc(N2CCN(C(=O)c3ccc4c(=O)n(CC5CCCO5)c(=O)[nH]c4c3)CC2)cc1 (stereo unspecified) | 4% | -2% | -7% | 2% | -8%
CCN(CC)Cc1ccc(NC(=O)c2sc3cc(Cl)ccc3c2Cl)cc1 | -1% | -1% | 28µM* | 9% | -4%
CCc1ccc(-c2nc(CSCC(=O)NCc3ccccc3OC)c(C)o2)cc1 | . | -7% | . | 1% | .
